In PubChem BioAssay (EPA / NIEHS) one finds AC50 and outcome data, which are given here for three compounds.

What all share (conditions): mRNA level, 48 h; actives raise or lower the signal
Read-out in test [1]: DNA damage-inducible transcript 3 (DDIT3), DDIT3 (gene 1649)
Nature of the test: LTEA_HepaRG_DDIT3: Life Technologies and Expression Analysis (LTEA) Assay for DNA damage-inducible transcript 3 (DDIT3) using HepaRG (AID 2283488). In short, it runs like this:
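Cells are human HepaRG liver cells treated for 48 h with eight half-log concentrations up to 100 uM in 0.5% DMSO. Transcript levels come from qRT-PCR normalized to three housekeeping genes, with activity fitted in both directions relative to vehicle.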

Read-out in test [2]: Pro-epidermal growth factor (Homo sapiens) (UniProt P01133)
Nature of the test: LTEA_HepaRG_EGF: Life Technologies and Expression Analysis (LTEA) Assay for Epidermal growth factor (EGF) using HepaRG (AID 2283489). The essentials:
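Concentration-response mRNA assay: HepaRG cells dosed 48 h (max 100 uM, 0.5% DMSO), EGF measured by qRT-PCR and normalized to ACTB/GAPDH/POLR2A.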

Read-out in test [3]: Early growth response protein 1 (EGR1) transcription factor, EGR1 (gene 1958)
Description: LTEA_HepaRG_EGR1: Life Technologies and Expression Analysis (LTEA) Assay for Early growth response protein 1 (EGR1) transcription factor using HepaRG (AID 2283490). The essentials:
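EGR1 transcript levels quantified by qRT-PCR (Fluidigm arrays) against three housekeeping genes after 48 h chemical exposure of HepaRG cells. Eight-point half-log series topping at 100 uM, 0.5% DMSO vehicle, analyzed for gain or loss.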

Read-out in test [4]: Ezrin (EZR), EZR (gene 7430)
Description: LTEA_HepaRG_EZR: Life Technologies and Expression Analysis (LTEA) Assay for Ezrin (EZR) using HepaRG (AID 2283491). In short, it runs like this:
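Differentiated human HepaRG cells, 48 h after plating, were exposed in serum-free induction medium for 48 hours to eight half-log concentrations up to 100 uM in 0.5% DMSO. EZR mRNA was measured by TaqMan qRT-PCR, normalized to ACTB, GAPDH and POLR2A, and fitted bidirectionally against DMSO.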

Read-out in test [5]: Cytochrome P450 3A7 (Homo sapiens) (UniProt P24462)
Nature of the test: LTEA_HepaRG_CYP3A7: Life Technologies and Expression Analysis (LTEA) Assay for CYP3A7 using HepaRG (AID 2283492). The essentials:
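qRT-PCR of CYP3A7 in HepaRG lysates after 48 h treatment; concentration-response (8 points, max 100 uM) analysed bidirectionally relative to 0.5% DMSO controls.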

Read-out in test [6]: CYP3A5 (gene 1577)
Nature of the test: LTEA_HepaRG_CYP3A5: Life Technologies and Expression Analysis (LTEA) Assay for CYP3A5 using HepaRG (AID 2283493). The essentials:
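Human HepaRG hepatic cells receive 48 h chemical treatment at eight concentrations (half-log steps from 100 uM) in 0.5% DMSO. Expression of CYP3A5 is quantified by Fluidigm qRT-PCR and normalized to three reference genes.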

Read-out in test [7]: Fatty Acid-Binding Protein 1 (FABP1), FABP1 (gene 2168)
Nature of the test: LTEA_HepaRG_FABP1: Life Technologies and Expression Analysis (LTEA) Assay for Fatty Acid-Binding Protein 1 (FABP1) using HepaRG (AID 2283494). The essentials:
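FABP1 expression by TaqMan qRT-PCR, normalised to three housekeeping genes, in HepaRG cells after 48 h chemical treatment. Eight-point half-log series topping at 100 uM in 0.5% DMSO, duplicates; gain or loss fitted relative to vehicle.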

Read-out in test [8]: Cytochrome P450 4A22 (Homo sapiens) (UniProt Q5TCH4)
Description: LTEA_HepaRG_CYP4A22: Life Technologies and Expression Analysis (LTEA) Assay for Cytochrome P450 4A22 (CYP4A22) using HepaRG (AID 2283495). In short, it runs like this: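 Concentration-response (8 points, max 100 uM, 0.5% DMSO) in human HepaRG liver cells after 48 h exposure. CYP4A22 mRNA by TaqMan qRT-PCR with housekeeping-gene normalization.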

Read-out in test [9]: Cytochrome P450 7A1 (Homo sapiens) (UniProt P22680)
Nature of the test: LTEA_HepaRG_CYP7A1: Life Technologies and Expression Analysis (LTEA) Assay for Cytochrome P450 7A1 (CYP7A1) using HepaRG (AID 2283496). In short, it runs like this: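 HepaRG, 48 h exposure, 8-pt half-log series from 100 uM, 0.5% DMSO vehicle, duplicates. Readout: TaqMan qRT-PCR mRNA vs three housekeeping genes; bidirectional curve fit against DMSO baseline.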

Read-out in test [10]: Glutathione S-Transferase (GSTA2), GSTA2 (gene 2939)
Description: LTEA_HepaRG_GSTA2: Life Technologies and Expression Analysis (LTEA) Assay for Glutathione S-Transferase (GSTA2) using HepaRG (AID 2283497). In short, it runs like this: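 GSTA2 transcript levels came from Fluidigm TaqMan qRT-PCR normalized to three housekeeping genes, fitted in both directions against DMSO. HepaRG cultures received chemicals for 48 h in serum-free induction medium (0.5% DMSO), 8 half-log concentrations up to 100 uM, duplicate.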

Read-out in test [11]: Glutamate-cysteine ligase catalytic (GCLC), GCLC (gene 2729)
Description: LTEA_HepaRG_GCLC: Life Technologies and Expression Analysis (LTEA) Assay for Glutamate-cysteine ligase catalytic (GCLC) using HepaRG (AID 2283498). In short, it runs like this: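 Expression by TaqMan qRT-PCR, normalized to three housekeeping genes (ACTB, GAPDH, POLR2A), with up- or down-regulation fitted against DMSO. HepaRG cells dosed in duplicate for 48 h with 8 half-log concentrations up to 100 uM, vehicle 0.5% DMSO.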

Read-out in test [12]: growth arrest and DNA damage 45 (GADD45G), GADD45G (gene 10912)
Nature of the test: LTEA_HepaRG_GADD45G: Life Technologies and Expression Analysis (LTEA) Assay for growth arrest and DNA damage 45 (GADD45G) using HepaRG (AID 2283499). The essentials:
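Concentration-response in HepaRG: 48 h dosing, 0.5% DMSO, highest level 100 uM. GADD45G expression by qRT-PCR, normalised to endogenous controls; bidirectional fit to DMSO.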

Read-out in test [13]: Glutamate-cysteine ligase regulatory (GCLM), GCLM (gene 2730)
Description: LTEA_HepaRG_GCLM: Life Technologies and Expression Analysis (LTEA) Assay for Glutamate-cysteine ligase regulatory (GCLM) using HepaRG (AID 2283500). The essentials: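 Endpoint is GCLM transcript level by qRT-PCR, normalized to three housekeeping genes, after 48 h chemical exposure of human HepaRG cells (0.5% DMSO vehicle, top 100 uM, half-log dilutions). Fitting was bidirectional relative to DMSO.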

Read-out in test [14]: Heat shock 70 kDa protein 1 (HSPA1A), gene 3303
Nature of the test: LTEA_HepaRG_HSPA1A: Life Technologies and Expression Analysis (LTEA) Assay for Heat shock 70 kDa protein 1 (HSPA1A) using HepaRG (AID 2283502). The essentials: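 Cells were plated and cultured for 48 h, then switched to serum-free induction medium. Chemicals were added at eight half-log concentrations up to 100 uM for 48 h. RNA was then isolated and HSPA1A measured by qRT-PCR with bidirectional curve fitting against DMSO.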

Read-out in test [15]: Hypoxia-inducible factor 1-alpha (Homo sapiens) (UniProt Q16665)
Nature of the test: LTEA_HepaRG_HIF1A: Life Technologies and Expression Analysis (LTEA) Assay for Hypoxia-inducible factor 1 (HIF1A) Trancription factor using HepaRG (AID 2283503). In short, it runs like this:
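HIF1A transcript level read by qRT-PCR (ACTB, GAPDH, POLR2A normalization) after 48 h chemical exposure of HepaRG cultures. Eight half-log concentrations, top 100 uM, 0.5% DMSO vehicle, duplicates; bidirectional curve fit against DMSO baseline.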

Read-out in test [16]: 3-Hydroxy-3-Methylglutaryl-CoA Synthase 2 (HMGCS2), HMGCS2 (gene 3158)
Description: LTEA_HepaRG_HMGCS2: Life Technologies and Expression Analysis (LTEA) Assay for 3-Hydroxy-3-Methylglutaryl-CoA Synthase 2 (HMGCS2) using HepaRG (AID 2283504). In short, it runs like this:
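This steatosis marker was read as HMGCS2 mRNA change in HepaRG cells treated 48 h with up to 100 uM chemical. Normalisation used housekeeping genes; activity in either direction was fitted relative to 0.5% DMSO vehicle.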

Read-out in test [17]: HGF (gene 3082)
Nature of the test: LTEA_HepaRG_HGF: Life Technologies and Expression Analysis (LTEA) Assay for Hepatocyte Growth Facto (HGF) using HepaRG (AID 2283505). The essentials: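 Using HepaRG monolayers kept in 0.5% DMSO, chemicals were tested in duplicate over eight half-log concentrations from 100 uM for 48 h. Endpoint: HGF mRNA change relative to DMSO, normalized to ACTB/GAPDH/POLR2A.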

Read-out in test [18]: Insulin Like Growth Factor 1 (IGF1), IGF1 (gene 3479)
Description: LTEA_HepaRG_IGF1: Life Technologies and Expression Analysis (LTEA) Assay for Insulin Like Growth Factor 1 (IGF1) using HepaRG (AID 2283506). The essentials: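 Cells are thawed, plated and cultured 48 h, then exposed in duplicate to chemical (highest 100 uM, half-log steps, 0.5% DMSO) for another 48 h. Total RNA is analysed by Fluidigm qRT-PCR for IGF1 expression relative to vehicle.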

Read-out in test [19]: Intercellular Adhesion Molecule 1 (ICAM1), ICAM1 (gene 3383)
Nature of the test: LTEA_HepaRG_ICAM1: Life Technologies and Expression Analysis (LTEA) Assay for Intercellular Adhesion Molecule 1 (ICAM1) using HepaRG (AID 2283507). In short, it runs like this:
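Using the human liver line HepaRG, compounds are tested in duplicate over 48 h at concentrations up to 100 uM. Expression is determined by TaqMan qRT-PCR, normalized to endogenous controls, and analysed relative to 0.5% DMSO vehicle.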

Read-out in test [20]: Glutathione S-transferase M3 (GSTM3), GSTM3 (gene 2947)
Nature of the test: LTEA_HepaRG_GSTM3: Life Technologies and Expression Analysis (LTEA) Assay for Glutathione S-transferase M3 (GSTM3) using HepaRG (AID 2283501). The essentials: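 Expression of GSTM3 is determined by qRT-PCR in human liver HepaRG cells treated 48 h with an 8-point half-log range from 100 uM in 0.5% DMSO.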

The source made the active and inactive calls. The calls were made as follows: active = hit-call score of the fitted dose curve at least 0.9, where 1 is the maximum; inactive = score below 0.9.

Hypoxia-inducible factor 1-alpha (Homo sapiens), sequence (Q16665 whole entry, looked up): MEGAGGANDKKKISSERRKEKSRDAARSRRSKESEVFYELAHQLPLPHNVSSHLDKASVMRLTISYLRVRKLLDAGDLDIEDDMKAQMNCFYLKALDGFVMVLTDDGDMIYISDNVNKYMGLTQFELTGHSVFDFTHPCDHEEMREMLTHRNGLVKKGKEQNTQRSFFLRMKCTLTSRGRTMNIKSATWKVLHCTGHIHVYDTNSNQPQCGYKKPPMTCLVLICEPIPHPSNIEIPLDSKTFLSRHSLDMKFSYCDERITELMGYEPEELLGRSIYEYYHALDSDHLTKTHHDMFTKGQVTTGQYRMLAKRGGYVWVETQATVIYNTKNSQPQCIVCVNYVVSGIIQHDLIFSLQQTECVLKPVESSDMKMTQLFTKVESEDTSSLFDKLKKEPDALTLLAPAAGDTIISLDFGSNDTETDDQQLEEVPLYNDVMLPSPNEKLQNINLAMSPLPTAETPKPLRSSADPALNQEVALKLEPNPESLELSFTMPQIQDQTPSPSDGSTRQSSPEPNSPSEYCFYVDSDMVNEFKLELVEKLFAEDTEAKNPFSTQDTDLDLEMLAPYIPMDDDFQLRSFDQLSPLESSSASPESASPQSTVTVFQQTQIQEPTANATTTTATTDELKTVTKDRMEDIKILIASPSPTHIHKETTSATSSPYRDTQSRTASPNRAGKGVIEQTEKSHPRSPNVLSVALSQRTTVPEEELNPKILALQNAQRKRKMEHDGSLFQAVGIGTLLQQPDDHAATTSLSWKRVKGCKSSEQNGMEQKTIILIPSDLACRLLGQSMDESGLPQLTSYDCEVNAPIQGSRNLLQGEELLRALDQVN
Cytochrome P450 3A7 (Homo sapiens), sequence (P24462 whole entry, looked up): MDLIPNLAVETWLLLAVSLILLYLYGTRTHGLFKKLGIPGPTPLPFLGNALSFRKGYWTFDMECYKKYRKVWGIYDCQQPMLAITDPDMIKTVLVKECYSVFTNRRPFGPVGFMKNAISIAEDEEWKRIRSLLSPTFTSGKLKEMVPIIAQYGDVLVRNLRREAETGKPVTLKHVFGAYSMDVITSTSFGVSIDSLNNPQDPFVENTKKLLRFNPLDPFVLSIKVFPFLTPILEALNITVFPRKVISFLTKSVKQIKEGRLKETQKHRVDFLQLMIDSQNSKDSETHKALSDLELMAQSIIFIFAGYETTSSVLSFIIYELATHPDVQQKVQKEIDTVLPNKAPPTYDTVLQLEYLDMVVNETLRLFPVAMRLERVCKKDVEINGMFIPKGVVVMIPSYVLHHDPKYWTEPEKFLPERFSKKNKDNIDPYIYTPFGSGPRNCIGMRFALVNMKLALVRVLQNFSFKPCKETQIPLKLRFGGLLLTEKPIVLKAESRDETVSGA

By AC50 is commonly meant the midpoint of the concentration-response curve, whichever way the signal moves. Take `Oc1ccc(C(c2ccc(O)cc2)(C(F)(F)F)C(F)(F)F)cc1`: the AC50 in [1] was 79.3 µM (active); in test [2] it was 80.1 µM (active); in test [3], 81.5 µM (active); in [6] it was 80.2 µM (active); in [7], 92.5 µM (active); in [9], 89.6 µM (active). In addition, the AC50 was 79.5 µM (active) in test [10], 72.8 µM (active) in [14], 83.5 µM (active) in test [15] and 79.4 µM (active) in test [16]. Besides, the outcome in test [4], in test [5], in [8], in test [11], in [12] and in test [13] was inactive. For the same compound, the result in [17], in test [18] and in test [19] was inactive.
Turning to `Cc1ccccc1[N+](=O)[O-]`, the compound was called inactive in test [1], in test [2], in test [3], in [4], in [5] and in test [6]. For the same compound, the result in [7], in test [8], in [9], in [10], in test [11] and in test [12] was inactive. Besides, the compound was classed as inactive in test [13], in test [20], in test [14], in [15], in test [16] and in test [18]. In addition, in [19], the call was inactive.
In the case of `COS(=O)(=O)OC`, the compound was classed as inactive in [1], in test [2], in test [3], in test [4], in test [5] and in test [6]. Moreover, the call in [7], in test [8], in test [9], in test [10], in test [11] and in test [12] was inactive. The compound was called inactive in [13], in [20], in test [14], in [15], in test [16] and in test [18]. For the same compound, in test [19], the compound was classed as inactive.
